# Source: PubChem BioAssay (EPA / NIEHS)
# The source made the active and inactive calls. How the source made its calls: active means hit-call score of the fitted dose curve at least 0.9, where 1 is the maximum; inactive means score below 0.9.
# Test: APR_HepG2_p53Act_24hr: Apredica 24-hour HepG2 Assay for p53 Activation (AID 2282913)
# Details: high-content imaging, actives raise or lower the signal
# Procedure: APR_HepG2_24hr is a cell-based, multiplexed-readout assay that uses HepG2, a human liver cell line, with measurements taken at 24 hours after chemical dosing in a 384-well plate.APR_HepG2_p53Act_24hr is one of 10 assay component(s) measured or calculated from the APR_HepG2_24hr assay. It is designed to make measurements of dna content, a form of viability reporter, as detected with fluorescence intensity signals by HCS Fluorescent Imaging technology.Data from the assay component APR_HepG2_p53Act_24hr was analyzed into 1 assay endpoint. This assay endpoint, APR_HepG2_p53Act_24hr, was analyzed with bidirectional fitting relative to DMSO as the negative control and baseline of activity. Using a type of viability reporter, measures of protein for gain or loss-of-signal activity can be used to understand the signaling at the pathway-level as they relate to the gene TP53. Furthermore, this assay endpoint can be referred to as a primary readout, because this assay has produced multiple assay endpoints where this one serves a signaling function. To generalize the intended target to other relatable targets, this assay endpoint is annotated to the dna binding intended target family, where the subfamily is tumor suppressor.
# Cells were treated with dimethyl sulfoxide (DMSO) as a solvent control at a final concentration of 0.5% v/v or with compounds in DMSO with a resulting final DMSO concentration of 0.5% v/v. Compound treatment was done at concentrations of 0.39, 0.78, 1.56, 3.12, 6.24, 12.5, 25, 50, 100, and 200 uM in duplicate on each plate. Cells were treated with compounds for 1, 24, or 72 hr. Carbonyl […] m-chloro-phenylhydrazone (CCCP) and taxol were used as positive controls for mitochondrial function and cytoskeletal stability, respectively; DMSO served as the negative control for this experiment. Cells were fixed by the direct addition of 50 uL formaldehyde in Hank's Balanced Salt Solution (HBSS) to a final concentration of 3.7%. After incubation in the fixation medium for 30 min at room temperature (293-298 K), cells were rinsed twice with HBSS and treated with cell permeabilization buffer (16 uL of 0.5% Triton X-100) for 10 min at room temperature (293-298 K) before labeling. For mitochondrial membrane potential and mitochondrial measurements, pre-fixed cells were incubated with 50 uL of MitoTracker Red CMXRos (Invitrogen) at a concentration of 250 nM for 30 min before fixation. In the remaining cases, post-fixed cells were labeled by incubation with a multiplexed mixture of primary antibodies in HBSS for 60 min at room temperature (293-298 K) to detect immunoreactivity of c-Jun (1:500), phospho-histone H3 (1:100), phospho-histone H2A.x (1:200), p53 (1:400), alpha-tubulin (1:200) and Hoechst 33342 (2 ug/mL). Cells were labeled for multiplexed imaging on two separate plates: a) Hoechst 33342, MitoTracker Red, phospho-histone H3, and alpha-tubulin, and b) Hoechst 33342, phospho-histone H2A.x, and c-Jun. A final rinse with HBSS (50 uL) was performed before analysis. The primary and secondary antibodies for the proteins were phospho-histone H3 (rabbit anti-phospho-histone H3 and FITC-donkey anti-rabbit IgG), phospho-histone H2A.x (mouse anti-phospho-histone H2A.x and FITC-donkey anti-mouse IgG), c-Jun (rabbit anti-phospho-c-Jun and Cy3-donkey anti-rabbit IgG), p53 (sheep anti-p53 and Cy5-donkey anti-sheep IgG), alpha-tubulin (mouse anti-alpha-tubulin and Cy5-donkey anti-mouse IgG). These antibodies are available as the CellCiphr HepG2 assay kit (Millipore).Digital images of each well were captured using a Cellomics ArrayScan VTI (Thermo Scientific Cellomics) (0.8 NA objective, 0.63x optical coupler, and XF-93 filter set) at 20x magnification. The images were acquired using the autofocus feature of the ArrayScan instrument, which entails the following steps. First, the camera focuses on channel 1 (Hoechst 33342), where nuclei are identified. Second, a Z offset of 1 um is used for capturing mitochondria (MitoTracker Red). […]
SMILES,outcome,AC50
CC(C)(C)c1ccc(O)cc1,inactive,
[N-]=[N+]=[N-],inactive,
CCOS(=O)(=O)OCC,inactive,
CCC(C)(C)c1ccc(O)cc1,,109 µM (active)
OCC1CO1 (stereo not drawn),inactive,
CCCCN(CCCC)N=O,inactive,
Cc1ccc(O)cc1C,inactive,
Cc1ccc(N)cc1N,inactive,
CCC1(c2ccccc2)C(=O)N=C(O)NC1=O (stereo not drawn),inactive,
Nc1ccc2ccccc2c1,inactive,
O=[N+]([O-])c1ccccc1,inactive,
c1ccc2c(c1)Nc1ccccc1S2,inactive,
CCOC(=O)c1ccccc1C(=O)OCC,inactive,
CC(Cc1ccc(OCC(=O)O)cc1)NCC(O)c1csc(C(F)(F)F)n1 (stereo not drawn),inactive,
O=P(Oc1ccccc1)(Oc1ccccc1)Oc1ccccc1,,67.6 µM (active)
c1nc[nH]n1,inactive,
CCN(CC)c1ccccc1,inactive,
c1ccc(OP(Oc2ccccc2)Oc2ccccc2)cc1,inactive,
CC(C)(C)OOC(C)(C)C,inactive,
Nc1ccc(Cl)cc1,inactive,
CCCN(CCC)c1c([N+](=O)[O-])cc(C(C)C)cc1[N+](=O)[O-],,52.9 µM (active)
ClC1=C(Cl)C2(Cl)C3C(Cl)C(Cl)CC3C1(Cl)C2(Cl)Cl (stereo not drawn),,82.6 µM (active)
O=C(O)C1C(C(=O)O)C2(Cl)C(Cl)=C(Cl)C1(Cl)C2(Cl)Cl (stereo not drawn),inactive,
c1cc2c3c(cccc3c1)CC2,inactive,
Cc1cccc(N)c1,inactive,
O=P1(N(CCCl)CCCl)NCCCO1 (stereo not drawn),inactive,
CCOc1ccc(C(C)(C)COCc2cccc(Oc3ccccc3)c2)cc1,inactive,
ClC(Cl)(Cl)c1ccccc1,inactive,
